Results taken from PubChem BioAssay AID1159580 (chemical genetic matrix, 2015).
The campaign covered roughly 5,500 compounds. About 2,000 (36%) were called active. Inconclusive results (about 18%) are left out. Rule as the data show it: active = normalized growth mostly below about 0.91 (no sharp cut-off); inconclusive = no clear call, values can overlap the other calls; inactive = mostly above about 0.92. The list shows a part of the results.

Test: chemical genetic growth profiling, strain panel (AID 1159580);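 also: tested at 20 µM; growth read once vehicle control cultures reached saturation at 30 °C; 1 = growth at the plate median or of vehicle wells; lower values mean less growth of the strain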
Conditions: growth OD
[1] = S. cerevisiae deletion strains, locus YHR030C, strain SLT2, active compounds read low

Measured: normalized growth

CN(C)C=Nc1nc2c(s1)CCc1ccccc1-2
active: S. cerevisiae deletion strains, locus YEL061C, strain CIN8, active compounds read low 0.878 | [1] 0.477 | S. cerevisiae deletion strains, locus YLR085C, strain ARP6, active compounds read low 0.622 | S. cerevisiae deletion strains, locus YLR262C, strain YPT6, active compounds read low 0.811 | S. cerevisiae deletion strains, locus YML094W, strain GIM5, active compounds read low 0.798 | S. cerevisiae deletion strains, locus YNL298W, strain CLA4 (second series), active compounds read low 0.825 | S. cerevisiae deletion strains, locus YPL055C, strain LGE1, active compounds read low 0.799 | S. cerevisiae deletion strains, locus YPL241C, strain CIN2, active compounds read low 0.819 | S. cerevisiae deletion strains, locus YPR135W, strain CTF4, active compounds read low 0.635
inactive: S. cerevisiae deletion strains, locus YAL013W, strain DEP1, active compounds read low 0.953 | S. cerevisiae deletion strains, locus YBR229C, strain ROT2, active compounds read low 0.975 | S. cerevisiae deletion strains, locus YDL101C, strain DUN1, active compounds read low 0.964 | S. cerevisiae deletion strains, locus YDR150W, strain NUM1, active compounds read low 0.934 | S. cerevisiae deletion strains, locus YGR078C, strain PAC10, active compounds read low 0.989 | S. cerevisiae deletion strains, locus YHR087W, strain rtc3, active compounds read low 1.01 | S. cerevisiae deletion strains, locus YJL187C, strain SWE1, active compounds read low 0.972 | S. cerevisiae deletion strains, locus YJR043C, strain POL32, active compounds read low 0.994 | S. cerevisiae deletion strains, locus YJR075W, strain HOC1, active compounds read low 0.957 | S. cerevisiae deletion strains, locus YLR039C, strain RIC1, active compounds read low 0.794 | S. cerevisiae deletion strains, locus YLR058C, strain SHM2 (second series), active compounds read low 0.989 | S. cerevisiae deletion strains, locus YMR219W, strain ESC1, active compounds read low 0.991 | S. cerevisiae deletion strains, locus YMR263W, strain SAP30, active compounds read low 0.977 | S. cerevisiae deletion strains, locus YNL153C, strain GIM3, active compounds read low 0.968 | S. cerevisiae deletion strains, locus YNL322C, strain KRE1, active compounds read low 0.994 | S. cerevisiae deletion strains, locus YNR030W, strain Alg12, active compounds read low 0.899 | S. cerevisiae strains, strain wild type, active compounds read low 0.997

NCC1CCCCC1CC(=O)O (stereo not given)
inactive: S. cerevisiae deletion strains, locus YAL021C, strain ccr4, active compounds read low 1.01 | S. cerevisiae deletion strains, locus YAL026C, strain drs2, active compounds read low 1.02 | S. cerevisiae deletion strains, locus YAL030W, strain snc1, active compounds read low 1.03 | S. cerevisiae deletion strains, locus YBL061C, strain skt5, active compounds read low 1.04 | S. cerevisiae deletion strains, locus YBR009C, strain hhf1, active compounds read low 0.988 | S. cerevisiae deletion strains, locus YBR023C, strain chs3, active compounds read low 1.02 | S. cerevisiae deletion strains, locus YBR171W, strain sec66, active compounds read low 1.03 | S. cerevisiae deletion strains, locus YBR231C, strain swc5, active compounds read low 1.01 | S. cerevisiae deletion strains, locus YBR279W, strain paf1, active compounds read low 1.03 | S. cerevisiae deletion strains, locus YCL011C, strain gbp2, active compounds read low 1.02 | S. cerevisiae deletion strains, locus YCL016C, strain dcc1, active compounds read low 1 | S. cerevisiae deletion strains, locus YCL061C, strain MRC1, active compounds read low 1.04 | S. cerevisiae deletion strains, locus YCL069W, strain vba3, active compounds read low 1.02 | S. cerevisiae deletion strains, locus YCR088W, strain abp1, active compounds read low 1.04 | S. cerevisiae deletion strains, locus YDL005C, strain med2, active compounds read low 1.02 | S. cerevisiae deletion strains, locus YDL040C, strain nat1, active compounds read low 1.02 | S. cerevisiae deletion strains, locus YDR001C, strain nth1, active compounds read low 1.02 | S. cerevisiae deletion strains, locus YDR069C, strain doa4, active compounds read low 1.05 | S. cerevisiae deletion strains, locus YDR137W, strain rgp1, active compounds read low 1.03 | S. cerevisiae deletion strains, locus YDR159W, strain sac3, active compounds read low 0.98 | S. cerevisiae deletion strains, locus YDR195W, strain ref2 0.989 | S. cerevisiae deletion strains, locus YDR297W, strain sur2, active compounds read low 1.05 | S. cerevisiae deletion strains, locus YDR334W, strain swr1, active compounds read low 1.02 | S. cerevisiae deletion strains, locus YDR335W, strain msn5, active compounds read low 1.03 | S. cerevisiae deletion strains, locus YDR392W, strain spt3, active compounds read low 0.95 | S. cerevisiae deletion strains, locus YEL003W, strain gim4, active compounds read low 1.03 | S. cerevisiae deletion strains, locus YEL037C, strain rad23, active compounds read low 1.02 | S. cerevisiae deletion strains, locus YEL061C, strain CIN8 (second series), active compounds read low 1.02 | S. cerevisiae deletion strains, locus YER015W, strain faa2, active compounds read low 1.03 | S. cerevisiae deletion strains, locus YER016W, strain bim1, active compounds read low 1 | S. cerevisiae deletion strains, locus YER111C, strain swi4, active compounds read low 1.01 | S. cerevisiae deletion strains, locus YER155C, strain BEM2 (second series), active compounds read low 1.07 | S. cerevisiae deletion strains, locus YFR010W, strain ubp6, active compounds read low 1.02 | S. cerevisiae deletion strains, locus YGL167C, strain pmr1, active compounds read low 1.03 | S. cerevisiae deletion strains, locus YGL173C, strain kem1, active compounds read low 1.04 | S. cerevisiae deletion strains, locus YGL227W, strain vid30, active compounds read low 1.03 | S. cerevisiae deletion strains, locus YGL240W, strain doc1, active compounds read low 1.04 | S. cerevisiae deletion strains, locus YGL253W, strain hxk2, active compounds read low 1.03 | S. cerevisiae deletion strains, locus YHR013C, strain ard1, active compounds read low 1.02 | S. cerevisiae deletion strains, locus YHR027C, strain rpn1, active compounds read low 1.01 | [1] 0.999 | S. cerevisiae deletion strains, locus YHR079C, strain IRE1, active compounds read low 0.997 | S. cerevisiae deletion strains, locus YHR142W, strain chs7, active compounds read low 1.03 | S. cerevisiae deletion strains, locus YJL092W, strain hpr5, active compounds read low 1.03 | S. cerevisiae deletion strains, locus YJL095W, strain BCK1 (second series), active compounds read low 1.02 | S. cerevisiae deletion strains, locus YJL095W, strain BCK1, active compounds read low 0.988 | S. cerevisiae deletion strains, locus YJL115W, strain asf1, active compounds read low 1.03 | S. cerevisiae deletion strains, locus YJL129C, strain trk1, active compounds read low 1.04 | S. cerevisiae deletion strains, locus YJL154C, strain vps35, active compounds read low 1.01 | S. cerevisiae deletion strains, locus YJL164C, strain tpk1, active compounds read low 1.01 | S. cerevisiae deletion strains, locus YJL166W, strain qcr8, active compounds read low 1.05 | S. cerevisiae deletion strains, locus YJR066W, strain TOR1, active compounds read low 0.941 | S. cerevisiae deletion strains, locus YKL160W, strain elf1, active compounds read low 1.04 | S. cerevisiae deletion strains, locus YKR026C, strain gcn3, active compounds read low 1.02 | S. cerevisiae deletion strains, locus YKR091W, strain srl3, active compounds read low 1.02 | S. cerevisiae deletion strains, locus YLL001W, strain dnm1, active compounds read low 1.04 | S. cerevisiae deletion strains, locus YLL026W, active compounds read low 1.01 | S. cerevisiae deletion strains, locus YLL041C, strain sdh2, active compounds read low 1.02 | S. cerevisiae deletion strains, locus YLR027C, strain aat2, active compounds read low 1.04 | S. cerevisiae deletion strains, locus YLR113W, strain HOG1, active compounds read low 0.959 | S. cerevisiae deletion strains, locus YLR221C, strain rsa3, active compounds read low 1 | S. cerevisiae deletion strains, locus YLR258W, strain gsy2, active compounds read low 1.02 | S. cerevisiae deletion strains, locus YLR262C, strain YPT6 (second series), active compounds read low 1.04 | S. cerevisiae deletion strains, locus YLR320W, strain mms22, active compounds read low 1 | S. cerevisiae deletion strains, locus YLR342W, strain FKS1, active compounds read low 1.04 | S. cerevisiae deletion strains, locus YLR357W, strain rsc2, active compounds read low 1.04 | S. cerevisiae deletion strains, locus YLR370C, strain arc18, active compounds read low 1.03 | S. cerevisiae deletion strains, locus YLR384C, strain iki3, active compounds read low 1.02 | S. cerevisiae deletion strains, locus YML120C, strain ndi1, active compounds read low 1.03 | S. cerevisiae deletion strains, locus YMR058W, strain fet3, active compounds read low 1.04 | S. cerevisiae deletion strains, locus YMR125W, strain sto1, active compounds read low 0.985 | S. cerevisiae deletion strains, locus YMR129W, active compounds read low 1.02 | S. cerevisiae deletion strains, locus YMR205C, strain PFK2, active compounds read low 1.04 | S. cerevisiae deletion strains, locus YMR231W, strain pep5, active compounds read low 1.02 | S. cerevisiae deletion strains, locus YNL071W, strain lat1, active compounds read low 1.01 | S. cerevisiae deletion strains, locus YNL183C, strain NPR1, active compounds read low 0.912 | S. cerevisiae deletion strains, locus YNL209W, strain ssb2, active compounds read low 1.03 | S. cerevisiae deletion strains, locus YNL248C, strain rpa49, active compounds read low 1.01 | S. cerevisiae deletion strains, locus YNL322C, strain KRE1 (second series), active compounds read low 1.02 | S. cerevisiae deletion strains, locus YNR049C, strain mso1, active compounds read low 1.02 | S. cerevisiae deletion strains, locus YOR001W, strain rrp6, active compounds read low 1.04 | S. cerevisiae deletion strains, locus YOR070C, strain gyp1, active compounds read low 1.02 | S. cerevisiae deletion strains, locus YOR080W, strain dia2, active compounds read low 1.04 | S. cerevisiae deletion strains, locus YOR083W, strain WHI5, active compounds read low 1.01 | S. cerevisiae deletion strains, locus YOR106W, strain vam3, active compounds read low 1.06 | S. cerevisiae deletion strains, locus YOR231W, strain MKK1, active compounds read low 0.992 | S. cerevisiae deletion strains, locus YOR265W, strain rbl2, active compounds read low 1.03 | S. cerevisiae deletion strains, locus YOR270C, strain vph1, active compounds read low 1.04 | S. cerevisiae deletion strains, locus YOR290C, strain snf2, active compounds read low 1 | S. cerevisiae deletion strains, locus YPL051W, strain arl3, active compounds read low 1.03 | S. cerevisiae deletion strains, locus YPL078C, strain atp4, active compounds read low 1.05 | S. cerevisiae deletion strains, locus YPL106C, strain sse1, active compounds read low 1 | S. cerevisiae deletion strains, locus YPL240C, strain hsp82, active compounds read low 1.02 | S. cerevisiae deletion strains, locus YPL256C, strain CLN2, active compounds read low 0.961
